# Source: PubChem BioAssay (National Center for Advancing Translational Sciences (NCATS))
# DT40 TDP1 CPT – growth inhibition of DT40 Tdp1-/-;hTDP1 cells with camptothecin (screen for TDP1 inhibitors); chicken DT40 Tdp1-/-;hTDP1 cells + 20 nM CPT, ATP luminescence, 48 h; Potency, µM (highest dose often 46.2 µM), most hits filed as inhibitors; AID 686979; 12% of 420,000 active; further: nearly all actives have a fitted effect of over 55% in size
#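 Chicken DT40 Tdp1-/- cells complemented with human TDP1, 400 cells/well, exposed to compounds plus 20 nM camptothecin for at least 48 h at 37 C; viability read as ATP content by CellTiter-Glo luminescence.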
# DT40 TDP1 no CPT – qHTS for Inhibitors of human tyrosyl-DNA phosphodiesterase 1 (TDP1): qHTS in cells in absence of CPT. AID 686978, 2013. Potency, µM (titrated, usually from 46.2 µM), actives largely listed as inhibitors. DT40 Tdp1-/- hTDP1 cells, no CPT, ATP luminescence, 48 h. 15% of 420,000 active; further: nearly all actives have a fitted effect of over 55% in size
#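 Readout: luminescence from CellTiter-Glo after 30 min in the dark at RT. Cells: DT40 Tdp1-/- with stable hTDP1, 400/well. Exposure: compounds alone, ≥48 hr, 37 °C.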
# TDP1 inh – inhibitors of human tyrosyl-DNA phosphodiesterase TDP1; Q9NUW8; recombinant TDP1, AlphaScreen DNA substrate cleavage; Potency, µM (top dose mostly 130 µM), hits mostly inhibitors; 0.28% of 350,000 active; further: nearly all actives have a fitted effect of over 40% in size
# Target sequence (Q9NUW8 whole entry, looked up): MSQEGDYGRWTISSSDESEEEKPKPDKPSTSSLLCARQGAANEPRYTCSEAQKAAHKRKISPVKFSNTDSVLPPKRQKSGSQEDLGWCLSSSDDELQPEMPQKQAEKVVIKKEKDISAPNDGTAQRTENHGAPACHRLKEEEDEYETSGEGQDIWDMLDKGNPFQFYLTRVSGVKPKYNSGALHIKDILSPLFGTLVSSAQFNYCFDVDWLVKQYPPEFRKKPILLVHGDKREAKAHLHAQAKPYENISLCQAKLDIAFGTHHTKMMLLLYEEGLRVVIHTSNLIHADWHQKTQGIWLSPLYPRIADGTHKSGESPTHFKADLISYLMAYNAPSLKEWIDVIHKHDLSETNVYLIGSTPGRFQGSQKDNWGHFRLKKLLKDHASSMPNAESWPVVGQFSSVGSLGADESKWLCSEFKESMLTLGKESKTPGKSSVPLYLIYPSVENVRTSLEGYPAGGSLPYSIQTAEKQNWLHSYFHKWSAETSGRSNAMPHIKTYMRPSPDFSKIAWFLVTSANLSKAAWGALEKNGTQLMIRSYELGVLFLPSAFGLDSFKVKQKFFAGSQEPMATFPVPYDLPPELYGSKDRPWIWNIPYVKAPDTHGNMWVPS
#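 Recombinant human Tdp1 (E. coli-expressed, 1 nM final) preincubated with compounds 15 min at room temperature, then 5'-biotin/3'-phosphotyrosine-FITC DNA substrate (15 nM final) added for 5 min. AlphaScreen beads (10 ug/ml final) added 10 min; cleavage lowers signal.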
# IL1B secr inh – inflammasome signaling inhibition, IL-1 beta readout. THP-1 LPS/ATP IL-1B secretion, AlphaLISA, 16 h; stronger effect = lower value. activity change, % at 57.5 µM. 4.7% of 360,000 active; in the data active means activity change below about -50%; inconclusive means mostly about -30% to -49%
#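 THP-1 cells pretreated 1 hr with compounds (up to 57.5 uM final), then stimulated with LPS (250 ng/mL final) plus ATP (1.25 mM final); secreted IL-1B measured by AlphaLISA after 16 hr, decreased signal indicating inhibition.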
# HepG2 tox – HepG2 cytotoxicity, counter-screen for TGF-b inhibitors; Potency, µM (highest dose often 46.1 µM), actives largely listed as cytotoxic; HepG2 CAGA-GFP viability, ATP luminescence, 18 h; 0.76% of 410,000 active; AID 588856
#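 HepG2 CAGA-GFP cells (1000/well, DMEM with 1% FBS) received compound, then TGF-beta at 500 pg/mL final, and were incubated 18 hours at 37 degrees C. Viability was read by CellTiter-Glo luminescence. Media-only wells were set as complete cell-killing and DMSO as no toxicity.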
# TGFb SMAD3 inh – TGF-b pathway inhibition. HepG2 CAGA-GFP TGF-b/SMAD3 reporter, GFP fluorescence, 18 h; TGF-beta stimulated, 500 pg/mL final. Potency, µM (top dose mostly 46.1 µM), actives largely listed as inhibitors. 1.2% of 410,000 active. AID 588855; further: nearly all actives have a fitted effect of over 65% in size
#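 TGF-beta reporter screen: HEPG2 CAGA-GFP, 1% FBS, 500 pg/mL TGF-beta final, 18 h; per-cell GFP summed per well; curves fitted and categorized by class.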
# A number is an active result; . = inactive; ? = inconclusive; / = no result given; ! = not confirmed by another sample. This is a sample that favours compounds with a hit; in the whole collection about 18% have one here. Unless noted, the call rests on the fitted dose curve; in most records, active means well fitted curve in the direction sought with a large enough effect; inconclusive means small, poorly fitted or top-dose-only effect, or another doubt; inactive means no such curve, though single readings can be large; an effect the other way counts as inactive or inconclusive.
SMILES,DT40 TDP1 CPT,DT40 TDP1 no CPT,TDP1 inh,IL1B secr inh,HepG2 tox,TGFb SMAD3 inh
COCC(C)OC(=O)/C(C#N)=C\c1coc2ccc(C)cc2c1=O (configuration not stated),?,?,.,.,.,.
COc1ccc(N2CCN(C(=O)Nc3cccc(C(F)(F)F)c3)CC2)cc1,?,18µM,.,.,.,.
CC1CCN(CC(O)COc2ccc(F)cc2)CC1 (configuration not stated),.,.,.,.,.,.
COC(=O)CSc1ccnc2cc(Cl)ccc12,.,.,/,.,.,.
COc1ccc(-c2nc3ccc(C(=O)NCC(OC)OC)cc3nc2-c2ccc(OC)cc2)cc1,10µM,8.2µM,.,.,.,.
C[C@]12CCC(=O)C=C1CC[C@@H]1[C@@H]2[C@@H](O)C[C@@]2(C)[C@H]1CC[C@]2(O)C(=O)COC(=O)CCC(=O)O,?,8.4µM!,.,?,.,.
CC1CC(C)CN(C(=O)COC(=O)c2ccc3ccccc3n2)C1 (configuration not stated),.,.,.,.,.,.
O=C(CC1SC(N2CCOCC2)=NC1=O)Nc1ccccc1Cl (configuration not stated),.,.,.,.,.,.
O=C(Nc1ccc(Br)cc1)c1ccc(F)c(S(=O)(=O)N2CCN(c3ccccn3)CC2)c1,?,7.31µM,.,.,.,.
CC(C)(C)OC(=O)C[C@H]1C/C=C\C[C@H](CC(=O)N(CCO)Cc2ccccc2)C(=O)NC[C@H](c2ccccc2)OC1=O,16.4µM,?,.,.,.,.
CC1CCN(CC(O)COc2ccc(-c3ccccc3)cc2)CC1 (configuration not stated),?,18µM,/,.,.,.
Cc1ccc(CNC(=O)CCS(=O)(=O)c2ccc(Br)cc2)cc1,.,.,11.2µM,.,.,.
COc1ccc(-c2cc3nc(C)cc(N4CC(C)CC(C)C4)n3n2)cc1 (configuration not stated),?,18.4µM,.,.,.,.
COc1ccc(NCC(O)COc2ccc(C(C)(C)C)cc2)cc1 (configuration not stated),?,?,.,-65,.,.
Cc1ccc(C(CC(=O)N2CCNCC2)c2ccccc2)c(O)c1C (configuration not stated),.,?,/,.,.,?
O=C(/C=C/c1ccc(Cl)cc1Cl)Nc1cccc(S(=O)(=O)NC2=NCCCCC2)c1,.,?,.,-69,.,?
CC(C)[C@H](NC(=O)c1ccc(Br)cc1)C(=O)NC1CCCCC1,.,.,.,.,.,.
COc1ncnc2sc(-c3ccccc3)cc12,.,.,.,.,.,.
CC1=C([N+](=O)[O-])C(c2ccccc2)NC(=O)N1 (configuration not stated),.,.,/,.,.,.
COc1cc(NC(=O)Nc2nnc(N3CCCCCC3)s2)cc(OC)c1,23µM,16µM,.,/,.,.
Cc1ccc(C2=NC(c3ccc(F)cc3)=Nc3ccc(C)cc3N2)cc1,?,?,.,/,.,.
Cc1ccc(-c2nn(-c3ccccc3)c3[nH]c(=O)c(CNCc4ccccc4)cc23)cc1,?,?,.,-58,.,?
COc1cc(NC(=O)C2CCCN(S(=O)(=O)c3ccc4c(c3)CCCN4C(C)=O)C2)cc(OC)c1 (configuration not stated),.,.,.,.,.,?
CC(=O)Oc1ccc2oc(C)c(C(=O)N3CCOCC3)c2c1,.,.,.,.,.,.
C[C@H](CO)N1C[C@H](C)[C@H](CN(C)Cc2ccncc2)OCc2ccccc2-c2c(n(C)c3ccccc23)C1=O,25.9µM,16.4µM,/,.,.,.
O=C1c2ccccc2NC(c2ccc([N+](=O)[O-])cc2)N1O (configuration not stated),21µM,18µM,.,.,.,.
